From PubChem BioAssay (NCI)
Compounds without any hit were thinned out: in the full panel of roughly 83,000, 20% have a hit.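 The test compound was applied at a single concentration to cells in 96-well plates for 48 hours, and percent growth was recorded.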 Calls of active or inactive are those of the source. How the source made its calls: active means growth percent below 10; inactive means the rest.

Tests used:
Assay in all cases: NCI-60 one-dose screen, 48 h (100 = growth as untreated, 0 = no growth, -100 = all killed)
Settings in all cases: 10 µM unless noted
[1] = system: DU-145 prostate
[2] = system: K-562 leukemia
[3] = system: MALME-3M melanoma
[4] = system: MDA-MB-231 breast
[5] = system: RXF 393 renal
[6] = system: SF-268 CNS
[7] = system: SF-295 CNS
[8] = system: SF-539 CNS
[9] = system: UACC-257 melanoma
[10] = system: M14 melanoma
[11] = system: HCT-15 colon
[12] = system: HT29 colon
[13] = system: SNB-75 CNS
[14] = system: SNB-19 CNS
[15] = system: U251 CNS
[16] = system: PC-3 prostate
[17] = system: UACC-62 melanoma
[18] = system: LOX IMVI melanoma
[19] = system: SK-MEL-28 melanoma
[20] = system: SK-MEL-5 melanoma

Measured: growth

Cc1cn(-c2cc(NC(=O)c3cncc(C#Cc4c(N)ncc5ccc(F)cc45)c3)cc(C(F)(F)F)c2)cn1
inactive: [1] 70.5% | [3] 21.5% | [4] 27.1% | [5] 62.7% | [6] 64.6% | [7] 85.2% | [8] 51.5% | [9] 52.9% | [10] 26.6% | [11] 49.9% | [13] 76.8% | [14] 91.9% | [15] 80.4% | [16] 71.7% | [17] 33.8% | [18] 23% | [19] 42.4%
active: [2] 3.34% | [12] 8.94%

Cc1c(CN)cc(-c2ccc(Cl)cc2)n1-c1ccccc1
inactive: [1] 89.2% | [2] 66.1% | [3] 107% | [4] 87.1% | [5] 84.6% | [6] 86.4% | [7] 87.7% | [8] 93.7% | [9] 91.1% | [10] 82.8% | [11] 80.9% | [12] 103% | [13] 78.5% | [14] 84.7% | [15] 79.9% | [16] 89.4% | [20] 82.4% | [17] 57% | [18] 67% | [19] 114%

CCn1c(-c2cc3c([nH]c4ccccc43)c(-c3cccc(O)c3)n2)n[nH]c1=S
inactive: [1] 62.3% | [2] 14.3% | [3] 51% | [4] 46.9% | [6] 48.3% | [7] 36.8% | [8] 30% | [9] 41% | [10] 18.1% | [11] 50.2% | [13] 22.2% | [14] 62.6% | [15] 23.8% | [16] 34.1% | [17] 43.6% | [18] 32.5% | [19] 53.6%
active: [5] 8.59% | [12] -19.4%

N=C(N)c1ccc(-c2ccc(-c3cc(Cl)cc(Cl)c3)s2)nc1
inactive: [3] 78.6% | [4] 61.1% | [5] 90.3% | [6] 88.4% | [7] 57.1% | [8] 57.2% | [9] 106% | [10] 79.5% | [12] 13.2% | [13] 105% | [14] 64.5% | [16] 71.3% | [20] 94% | [17] 95.2% | [19] 108%
active: [1] 1.39% | [2] -4.72% | [11] -7.35% | [15] -36.1% | [18] -75.6%

COc1ccc2cc(-c3ccnc4c(N=Nc5ccc(Cl)cc5)c(N)nn34)ccc2c1
inactive: [1] 105% | [2] 86.5% | [3] 97.8% | [4] 101% | [5] 115% | [6] 101% | [7] 102% | [8] 103% | [9] 84.2% | [10] 92.8% | [11] 112% | [12] 103% | [13] 79.4% | [14] 92.4% | [15] 93.4% | [16] 89% | [20] 97.5% | [17] 91.8% | [18] 102% | [19] 99.2%

COc1ccc(-c2ccc(-c3ccc(C(=N)N)nc3)s2)cc1Cl
active: [1] -92.5% | [2] -29.8% | [4] -75.1% | [6] -62.8% | [7] -78.4% | [8] -90.6% | [10] -40.6% | [11] -77.4% | [12] 2.52% | [14] -35.8% | [15] -71.7% | [16] -28.3% | [18] -76.4%
inactive: [3] 74.1% | [5] 56.8% | [9] 93.5% | [13] 80.5% | [20] 76% | [17] 96.3% | [19] 97.2%

COc1cc(C(=O)n2nc(N3CCOCC3)c3cc(-n4cccc4)ccc32)cc(OC)c1OC
active: [5] -9.27%
inactive: [1] 61.2% | [2] 52.4% | [3] 87.1% | [4] 54.9% | [6] 76.8% | [7] 71.8% | [8] 79.9% | [9] 103% | [10] 52.7% | [11] 17.6% | [12] 62.4% | [13] 49.8% | [14] 75.2% | [15] 68.7% | [16] 38% | [20] 64.3% | [17] 73.1% | [18] 88.7% | [19] 72.7%

COc1cccc(/C=C/C(=O)c2cccc(Nc3nc(Nc4ccccc4)nc(Nc4ccccc4)n3)c2)c1
active: [5] -38.8%
inactive: [1] 85.5% | [2] 59.4% | [3] 107% | [4] 84.6% | [6] 95.3% | [7] 71.4% | [8] 96.5% | [9] 114% | [10] 89.4% | [11] 73.4% | [12] 65.8% | [13] 71.8% | [14] 102% | [15] 53.8% | [16] 73.5% | [20] 77.9% | [17] 92% | [18] 74.4% | [19] 112%

COc1cccc(CCNc2ncnc3c2ncn3Cc2nnc3c4ccccc4c(Cl)nn23)c1
active: [18] 8.78%
inactive: [1] 50.5% | [2] 61.4% | [3] 55.8% | [4] 46.3% | [5] 48.7% | [6] 49.4% | [7] 89.9% | [8] 72.6% | [9] 59.5% | [10] 32.2% | [11] 45.2% | [12] 81.7% | [13] 50.5% | [14] 74.4% | [15] 50.7% | [16] 59.5% | [20] 77.1% | [17] 32.9% | [19] 71.6%

COC(=O)CC[C@@H]1O[C@@H](c2ccc(F)cc2)[C@@H](O)[C@H]1O
inactive: [1] 112% | [2] 109% | [3] 101% | [4] 117% | [5] 112% | [6] 103% | [7] 104% | [8] 102% | [9] 107% | [10] 92.9% | [11] 105% | [12] 108% | [13] 90.1% | [14] 108% | [15] 109% | [16] 96.8% | [17] 106% | [18] 99.8% | [19] 102%

Cc1nnc(-c2ccc3c(c2)nc(/C=C/c2ccccc2)n3C2CCCCC2)o1
inactive: [1] 91.5% | [2] 45.9% | [3] 95% | [4] 87.3% | [5] 84.6% | [6] 86.5% | [7] 76.1% | [8] 110% | [9] 77.4% | [10] 73.7% | [11] 49.4% | [12] 37.3% | [13] 103% | [14] 102% | [15] 79.8% | [16] 63.5% | [20] 70.8% | [17] 61.8% | [18] 44.3% | [19] 72.4%

COc1ccc(/C=C/C(c2cc(OC)c(OC)c(OC)c2)n2cncn2)cc1 (configuration not stated)
active: [12] 4.96%
inactive: [1] 61.2% | [2] 17.7% | [3] 61.3% | [4] 50.1% | [5] 46.5% | [6] 57.1% | [7] 22.5% | [8] 56.5% | [9] 46.4% | [10] 17.9% | [11] 31.1% | [13] 51.3% | [14] 49% | [15] 31.8% | [16] 31.2% | [17] 33.8% | [18] 50% | [19] 62.6%

CNC(=O)c1cc(Oc2ccc3c(c2)sc2nc(-c4ccc(OC)cc4)cn23)ccn1
inactive: [2] 33.8% | [3] 68.3% | [4] 62.2% | [5] 45.7% | [6] 80.1% | [7] 14.1% | [8] 83.6% | [9] 46.5% | [10] 57.9% | [11] 52.7% | [12] 65.6% | [13] 76.8% | [14] 79.8% | [15] 81.8% | [16] 58.3% | [17] 40.2% | [18] 82.1% | [19] 67.9%
active: [1] 8.28%

O=C(Nc1ccccc1O)c1ccc(CNC(=O)c2ccsc2Nc2ccnc(C(F)(F)F)c2)cc1
active: [2] 9.19% | [3] 9.89% | [5] 0.801% | [7] 2.43% | [9] 6.92% | [15] 1.39% | [20] -8.81% | [17] 9.79%
inactive: [1] 30.6% | [4] 39.1% | [6] 40.2% | [8] 42.4% | [10] 45.2% | [11] 28% | [12] 28.7% | [13] 47.8% | [16] 14.5% | [18] 34.5%

O=C1/C(=C2\SC(=S)N(C3CC3)C2=O)SC(=S)N1C1CC1
inactive: [1] 105% | [2] 103% | [3] 99.2% | [4] 101% | [5] 97.3% | [6] 95.1% | [7] 98.6% | [8] 103% | [9] 94.9% | [10] 96.3% | [11] 101% | [12] 107% | [13] 81.9% | [15] 99.6% | [16] 92% | [20] 97.4% | [17] 94.6% | [18] 88.8% | [19] 106%
